According to PubChem BioAssay (EPA / NIEHS):
Active and inactive are the calls of the source. How the source made its calls: active means hit-call score of the fitted dose curve at least 0.9, where 1 is the maximum; inactive means score below 0.9.

Tests used:
[1] = read-out: Vascular cell adhesion molecule 1 (VCAM1), VCAM1 (gene 7412); assay: BSK_4H_VCAM1: BioMAP Diversity Plus: 4H Assay for Vascular cell adhesion molecule 1 (VCAM1) Biomarker Activity (AID 2283033); settings: primary human endothelial cells (HUVEC); actives raise or lower the signal
How it was run: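 Chemicals are added to primary human umbilical vein endothelial cells. After 24 h, VCAM-1 levels are measured by ELISA. Values come from bidirectional fitting referenced to DMSO.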

[2] = read-out: Interferon-gamma inducible Protein 10 (IP10), CXCL10 (gene 3627); assay: BSK_BE3C_IP10: BioMAP Diversity Plus: BE3C Assay for Interferon-gamma inducible Protein 10 (IP10) Biomarker Activity (AID 2283034); settings: primary human bronchial epithelial cells; actives raise or lower the signal
How it was run: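 IP-10 quantified by ELISA serves as the endpoint. Cells: primary human bronchial epithelium, read 24 h after compound addition. Activity is derived by bidirectional fitting with DMSO as negative control.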

[3] = read-out: Transforming growth factor beta 1 (TGFb1), TGFB1 (gene 7040); assay: BSK_BE3C_TGFb1: BioMAP Diversity Plus: BE3C Assay for Transforming growth factor beta 1 (TGFb1) Biomarker Activity (AID 2283036); settings: primary human bronchial epithelial cells; actives raise or lower the signal
How it was run: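 Bronchial epithelial primary cells are treated with test chemical, then TGF-b1 is quantified by ELISA after 24 hours. Values derive from bidirectional fitting against DMSO, with cytotoxicity checked by SRB staining in parallel cultures.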

[4] = read-out: Plasminogen activator inhibitor-1 (PAI1), SERPINE1 (gene 5054); assay: BSK_BE3C_PAI1: BioMAP Diversity Plus: BE3C Assay for Plasminogen activator inhibitor-1 (PAI1) Biomarker Activity (AID 2283037); settings: primary human bronchial epithelial cells; actives raise or lower the signal
How it was run: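 Values derive from bidirectional fitting against DMSO baseline of PAI-1 levels, measured by ELISA in human bronchial epithelial cells 24 h after compound addition.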

[5] = read-out: urokinase plasminogen activator (uPA), PLAU (gene 5328); assay: BSK_BE3C_uPA: BioMAP Diversity Plus: BE3C Assay for urokinase plasminogen activator (uPA) Biomarker Activity (AID 2283038); settings: primary human bronchial epithelial cells; actives raise or lower the signal
How it was run: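 Bronchial epithelial cells (human, primary); chemical 24 h; uPA by ELISA; bidirectional fit vs DMSO. SRB (0.1%, after 10% TCA fixation, 560 nm) in parallel cultures for cytotoxicity.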

[6] = read-out: Urokinase-type plasminogen activator receptor (uPAR), PLAUR (gene 5329); assay: BSK_BE3C_uPAR: BioMAP Diversity Plus: BE3C Assay for Urokinase-type plasminogen activator receptor (uPAR) Biomarker Activity (AID 2283039); settings: primary human bronchial epithelial cells; actives raise or lower the signal
How it was run: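 Steps: dose human primary bronchial epithelial cells, incubate 24 h, measure uPAR by ELISA, then fit gain- or loss-of-signal response bidirectionally relative to DMSO.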

[7] = read-out: Interleukin-6 (IL6), IL6 (gene 3569); assay: BSK_CASM3C_IL6: BioMAP Diversity Plus: CASM3C Assay for Interleukin-6 (IL6) Biomarker Activity for (AID 2283040); settings: primary human coronary artery smooth muscle cells; actives raise or lower the signal
[8] = read-out: Interleukin-8 (IL8), CXCL8 (gene 3576); assay: BSK_CASM3C_IL8: BioMAP Diversity Plus: CASM3C Assay for Interleukin-8 (IL8) Biomarker Activity (AID 2283042); settings: primary human coronary artery smooth muscle cells; actives raise or lower the signal;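 further: IL-8 protein level quantified by ELISA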
[9] = read-out: Human Leukocyte Antigen - DR isotype (HLADR), HLA-DRA (gene 3122); assay: BSK_CASM3C_HLADR: BioMAP Diversity Plus: CASM3C Assay for Human Leukocyte Antigen - DR isotype (HLADR) Biomarker Activity (AID 2283043); settings: primary human coronary artery smooth muscle cells; actives raise or lower the signal;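 further: cell-surface HLA-DR protein level quantified by ELISA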
[10] = read-out: Macrophage colony-stimulating factor (MCSF), CSF1 (gene 1435); assay: BSK_CASM3C_MCSF: BioMAP Diversity Plus: CASM3C Assay for Macrophage colony-stimulating factor (MCSF) Biomarker Activity (AID 2283044); settings: primary human coronary artery smooth muscle cells; actives raise or lower the signal;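 further: M-CSF protein amount quantified by ELISA after 24 h exposure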
[11] = read-out: Low-density lipoprotein receptor (LDLR), LDLR (gene 3949); assay: BSK_CASM3C_LDLR: BioMAP Diversity Plus: CASM3C Assay for Low-density lipoprotein receptor (LDLR) Biomarker Activity (AID 2283045); settings: primary human coronary artery smooth muscle cells; actives raise or lower the signal;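 further: LDLR protein level on the cell surface quantified by ELISA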
[12] = read-out: Monocyte Chemoattractant Protein-1 (MCP1), CCL2 (gene 6347); assay: BSK_CASM3C_MCP1: BioMAP Diversity Plus: CASM3C Assay for Monocyte Chemoattractant Protein-1 (MCP1) Biomarker Activity (AID 2283046); settings: primary human coronary artery smooth muscle cells; actives raise or lower the signal;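 further: MCP-1 level quantified by ELISA 24 h after dosing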
[13] = BSK_CASM3C_Proliferation: Cell Proliferation Assessment in the BioMAP Diversity Plus: CASM3C Assay (AID 2283047); settings: primary human coronary artery smooth muscle cells;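 further: sulforhodamine B total protein stain as relative cell number at 560 nm; sub-confluent cells exposed 48 h before staining; fitted both ways against DMSO so gain or loss of cell number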
[14] = read-out: Monokine induced gamma interferon (MIG), CXCL9 (gene 4283); assay: BSK_CASM3C_MIG: BioMAP Diversity Plus: CASM3C Assay for Monokine induced gamma interferon (MIG) Biomarker Activity (AID 2283048); settings: primary human coronary artery smooth muscle cells; actives raise or lower the signal;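 further: MIG protein level measured by ELISA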
[15] = read-out: serum amyloid A (SAA), SAA1 (gene 6288); assay: BSK_CASM3C_SAA: BioMAP Diversity Plus: CASM3C Assay for serum amyloid A (SAA) Biomarker Activity (AID 2283049); settings: primary human coronary artery smooth muscle cells; actives raise or lower the signal;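 further: SAA protein level quantified by ELISA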
[16] = BSK_CASM3C_SRB: Viability Assessment in the BioMAP Diversity Plus: CASM3C Assay (AID 2283050); settings: primary human coronary artery smooth muscle cells;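 further: total protein by SRB staining as cytotoxicity measure in parallel cultures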
[17] = read-out: Thrombomodulin, THBD (gene 7056); assay: BSK_CASM3C_Thrombomodulin: BioMAP Diversity Plus: CASM3C Assay for Thrombomodulin Biomarker Activity (AID 2283051); settings: primary human coronary artery smooth muscle cells; actives raise or lower the signal;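 further: thrombomodulin protein level measured by ELISA 24 h after dosing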
[18] = read-out: Tissue Factor, F3 (gene 2152); assay: BSK_CASM3C_TissueFactor: BioMAP Diversity Plus: CASM3C Assay for Tissue Factor Biomarker Activity (AID 2283052); settings: primary human coronary artery smooth muscle cells; actives raise or lower the signal;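 further: cell surface tissue factor protein level read by ELISA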
[19] = read-out: Tissue plasminogen activator (tPA), PLAT (gene 5327); assay: BSK_BE3C_tPA: BioMAP Diversity Plus: BE3C Assay for Tissue plasminogen activator (tPA) Biomarker Activity (AID 2283041); settings: primary human bronchial epithelial cells; actives raise or lower the signal
How it was run: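 Gain- or loss-of-signal in tPA, measured by ELISA, derived by bidirectional fitting against DMSO. Cells: human primary bronchial epithelial; read at 24 h after chemical dosing.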

Measured: AC50

C#CCOC(=O)/C=C(C)/C=C/CC(C)CCCC(C)C (configuration not stated)
active: [1] 26.4 µM | [2] 1.32 µM | [9] 3.97 µM | [18] 4.03 µM
not listed: [19]
inactive: all other assays above

CCOP(=S)(OCC)SCS(=O)(=O)C(C)(C)C
not listed: [19]
inactive: all other assays above

Oc1c(Br)cc(Br)cc1Br
active: [1] 20 µM | [2] 20 µM | [6] 20 µM
not listed: [19]
inactive: all other assays above

O=[N+]([O-])c1ccc(Nc2ccccc2)cc1
not listed: [19]
inactive: all other assays above

COc1ccccc1N
not listed: [19]
inactive: all other assays above

Cc1cccc(OP(=O)(Oc2cccc(C)c2)Oc2cccc(C)c2)c1
active: [4] 2.76 µM | [5] 0.016 µM | [19] 0.677 µM | [10] 0.139 µM | [12] 0.075 µM
inactive: all other assays above

O=c1oc2ccccc2c(O)c1C(CC(O)c1ccc(-c2ccc(Br)cc2)cc1)c1ccccc1 (configuration not stated)
inactive: [14] | [17]
active: [1] 13.9 µM | [2] 5.4 µM | [3] 0.144 µM | [4] 0.915 µM | [5] 5.29 µM | [6] 5.34 µM | [7] 25 µM | [8] 0.0413 µM | [9] 4.99 µM | [10] 16.3 µM | [11] 19.1 µM | [12] 7.44 µM | [13] 19.1 µM | [15] 0.0998 µM | [16] 13.9 µM | [18] 16.2 µM

O=C(N[C@H]1CN2CCC1CC2)c1ccc2c(c1)OCCO2
not listed: [19]
inactive: all other assays above

O=S(=O)(C(Cl)(Cl)Cl)C(Cl)(Cl)Cl
active: [1] 1.43 µM | [2] 2.86 µM | [3] 9.08 µM | [4] 3.87 µM | [5] 5.31 µM | [6] 7.21 µM | [7] 1.61 µM | [8] 1.69 µM | [9] 1.31 µM | [10] 2.2 µM | [12] 2.28 µM | [13] 0.528 µM | [14] 3.13 µM | [15] 0.877 µM | [16] 1.54 µM | [18] 1.85 µM
inactive: [11] | [17]

O=C1C=CC(=O)c2ccccc21
active: [1] 1.95 µM | [2] 2.01 µM | [3] 2.26 µM | [4] 3.25 µM | [5] 4.36 µM | [6] 4.59 µM | [7] 9.25 µM | [8] 20 µM | [9] 2.45 µM | [10] 5.16 µM | [11] 10.8 µM | [12] 8.9 µM | [13] 0.474 µM | [14] 30.1 µM | [15] 3.37 µM | [16] 8.33 µM | [17] 34.1 µM | [18] 6.75 µM

O=S(=O)(c1ccc(Cl)cc1)c1cc(Cl)c(Cl)cc1Cl
active: [1] 20 µM | [2] 28.6 µM | [17] 8.36 µM
not listed: [19]
inactive: all other assays above

CCN(CC)C(=O)C(Cl)=C(C)OP(=O)(OC)OC
not listed: [19]
inactive: all other assays above
